{
  "source": "PubChem BioAssay (Tox21)",
  "note": "Records with an inconclusive call do not appear. Unmarked numbers belong to inactive results. Calls follow the shape of the dose curve; as a rule, active = well fitted cell-killing curve with a large enough effect in the repeat runs; inconclusive = weak or mixed curves, or effect the other way; inactive = no such curve, though single readings can be large or run the other way. % is scaled to controls: 0 for no effect and ±100 for the full control effect.",
  "data": [
    {"assay": "qHTS assay to identify small molecule antagonists of the vitamin D receptor (VDR) signaling pathway - cell viability counter screen (AID 743225); also: nearly all actives have a fitted effect of over 50% in size", "details": "VDR-bla HEK293T viability, CellTiter-Glo luminescence, 16 h; series mostly up to 61 µM; viability change, negative = cytotoxic: at the top concentration", "excerpt": "U.S. Tox21 Program National Center for Advancing Translational Sciences [NCATS] NIH Chemical Genomics Center [NCGC] U.S. Environmental Protection Agency [EPA] National Institutes of Environmental Health Sciences [NIEHS] National Toxicology Program [NTP] U.S. Food and Drug Administration [FDA] Tox21 Assay Overview: The vitamin D receptor (VDR), a member of nuclear hormone receptor superfamily, plays a critical role in calcium homeostasis and bone metabolism. It is also involved in cell differentiation and growth, and thrombogenicity. To identify the compounds that inhibit VDR signaling, the VDR-UAS-bla HEK 293T cell line (Invitrogen, Carlsbad, CA, USA) containing a beta-lactamase reporter gene under the control of an upstream activator sequence (UAS) was used to screen the Tox21 10K compound library. The cytotoxicity of the Tox21 compound library against the VDR-bla cell line was tested in parallel by measuring the cell viability using CellTiter-Glo assay (Promega, Madison, WI) in the same wells.\nTox21 Assay Protocol Summary: VDR-bla cells were dispensed at 2,000 cells/5 uL of assay medium per well into black wall/clear-bottom 1536-well plates using a Multidrop Combi (Thermo Fisher Scientific, Waltham, MA) dispenser. After the assay plates were incubated at a 37C and 5% CO2 for 4 h, 23 nL of compounds dissolved in DMSO, positive controls or DMSO only was transferred to the assay plate by a Pintool station (Kalypsys, San Diego, CA), followed by addition of 1 uL of 1-alpha, 25-Dihydroxy Vitamin D3 (3 nM, final concentration in the wells) using a Bioraptr Flying Reagent Dispenser (FRD) workstation (Beckman Coulter, Indianapolis, IN). The plates were incubated at 37C and 5% CO2 for 16 h, and then 1 uL of LiveBLAzerTM B/G FRET substrate was added using a Bioraptr FRD. The plates were incubated at room temperature for 2 h and fluorescence intensity was measured by an Envision plate reader (PerkinElmer, Shelton, CT). For cell viability readout that measures cytotoxicity, 3 ul/well of CellTiter-Glo reagent was added into the assay plates using a Bioraptr FRD. After 30 min incubation at room temperature, the luminescence intensity in the plates was measured using a ViewLux plate reader (PerkinElmer).", "values": [
      {"molecule": "O=C(OCCCCCCOC(=O)c1ccccc1)c1ccccc1", "viability change, negative = cytotoxic": "9.58%"},
      {"molecule": "Cc1ccc(N=Nc2c(O)c(C(=O)O)cc3ccccc23)c(S(=O)(=O)O)c1", "viability change, negative = cytotoxic": "-1.04%"},
      {"molecule": "CC(C)(COC(=O)c1ccccc1)COC(=O)c1ccccc1", "viability change, negative = cytotoxic": "0.235%"},
      {"molecule": "CCCNCC(O)COc1ccccc1C(=O)CCc1ccccc1", "note": "(stereo not given)", "viability change, negative = cytotoxic": "-19.1%"},
      {"molecule": "CN(C)c1ccc(C(c2ccccc2)c2ccc(N(C)C)cc2)cc1", "viability change, negative = cytotoxic": "-17.5%"},
      {"molecule": "CCC(=O)O[C@]1(C(=O)CCl)[C@@H](C)C[C@H]2[C@@H]3CCC4=CC(=O)C=C[C@]4(C)[C@@]3(F)[C@@H](O)C[C@@]21C", "viability change, negative = cytotoxic": "0.829%"},
      {"molecule": "CCC(C)(C)CC", "viability change, negative = cytotoxic": "-13.2% [at 78.8 µM]"},
      {"molecule": "c1ccc(CNCCNCc2ccccc2)cc1", "viability change, negative = cytotoxic": "-0.228%"},
      {"molecule": "O=C(O)C1(C(=O)Nc2ccc(Cl)cc2Cl)CC1", "viability change, negative = cytotoxic": "-27.1%"},
      {"molecule": "OC[C@H]1O[C@@H](OCCc2ccc(O)cc2)[C@H](O)[C@@H](O)[C@@H]1O", "viability change, negative = cytotoxic": "3.05%"},
      {"molecule": "O=C(O)c1ccc(S(=O)(=O)O)cc1C(=O)O", "viability change, negative = cytotoxic": "18.8% [at 78.8 µM]"},
      {"molecule": "CCC(Cl)CCC(Cl)C(Cl)CC(Cl)C(Cl)C(Cl)CCl", "note": "(stereo not given)", "viability change, negative = cytotoxic": "-0.541%"},
      {"molecule": "Nc1ccc(S(=O)(=O)Nc2ccccc2)cc1", "viability change, negative = cytotoxic": "0.195%"},
      {"molecule": "COS(=O)(=O)C(F)(F)F", "viability change, negative = cytotoxic": "0.0548% [at 78.8 µM]"},
      {"molecule": "c1cc(CCCc2ccncc2)ccn1", "viability change, negative = cytotoxic": "-1.24%"},
      {"molecule": "CN1CCC(=C2c3ccccc3Sc3ccccc32)CC1", "viability change, negative = cytotoxic": "-30.2%"},
      {"molecule": "CCN(CC)CCOC(=O)C(c1ccccc1)C1CCCCC1", "note": "(stereo not given)", "viability change, negative = cytotoxic": "-23.3%"},
      {"molecule": "C[N+](C)(C)CCOC(=O)CCC(=O)OCC[N+](C)(C)C", "viability change, negative = cytotoxic": "9.5%"},
      {"molecule": "COC(=O)c1ccc(I)cc1S(=O)(=O)NC(=O)Nc1nc(C)nc(OC)n1", "viability change, negative = cytotoxic": "2.49%"},
      {"molecule": "CCCCCCCCCOS(=O)(=O)O", "viability change, negative = cytotoxic": "-0.06%"},
      {"molecule": "C/C=C/C=C/CO", "viability change, negative = cytotoxic": "11%"},
      {"molecule": "O=[N+]([O-])c1ccc2[nH]ncc2c1", "viability change, negative = cytotoxic": "1.6%"},
      {"molecule": "O=C(O)C(S)C(S)C(=O)O", "note": "(stereo not given)", "viability change, negative = cytotoxic": "-0.582%"},
      {"molecule": "CCOC(=O)COC(=O)c1cc(Oc2ccc(C(F)(F)F)cc2Cl)ccc1[N+](=O)[O-]", "viability change, negative = cytotoxic": "15.3%"},
      {"molecule": "O=C1c2ccccc2S(=O)(=O)N1CCCCN1CCN(c2ncccn2)CC1", "viability change, negative = cytotoxic": "-2.21%"},
      {"molecule": "CCCOC(C(=O)OC1CCN(C)CC1)(c1ccccc1)c1ccccc1", "viability change, negative = cytotoxic": "-10.8%"},
      {"molecule": "CC(CSC(=O)c1ccccc1)C(=O)N1C[C@@H](Sc2ccccc2)C[C@H]1C(=O)O", "note": "(stereo not given in full)", "viability change, negative = cytotoxic": "-1.03% [at 28.5 µM]"},
      {"molecule": "COc1ccnc(CS(=O)c2nc3ccc(OC(F)F)cc3[nH]2)c1OC", "note": "(stereo not given)", "viability change, negative = cytotoxic": "4.81%"},
      {"molecule": "Cc1cc(C(=O)O)ccc1[N+](=O)[O-]", "viability change, negative = cytotoxic": "9.9%"},
      {"molecule": "O=C1OC(CN2CCOCC2)CN1/N=C/c1ccc([N+](=O)[O-])o1", "note": "(stereo not given)", "viability change, negative = cytotoxic": "-7.71%"},
      {"molecule": "ClCCOCCOCCCl", "viability change, negative = cytotoxic": "-10.1%"},
      {"molecule": "C=CCOc1ccccc1OCC(O)CNC(C)C", "note": "(stereo not given)", "viability change, negative = cytotoxic": "-3.24%"},
      {"molecule": "CCCCO", "viability change, negative = cytotoxic": "0%"},
      {"molecule": "CC1=CC=C(C(C)C)CC1", "viability change, negative = cytotoxic": "9.72%"},
      {"molecule": "NC(=O)C(c1ccccc1)(c1ccccc1)[C@@H]1CCN(CCc2ccc3c(c2)CCO3)C1", "viability change, negative = cytotoxic": "-1.73%"},
      {"molecule": "CCOC(=O)c1cccnc1", "viability change, negative = cytotoxic": "8.55%"},
      {"molecule": "C/C=C(/C(=C/C)c1ccc(OC(C)=O)cc1)c1ccc(OC(C)=O)cc1", "viability change, negative = cytotoxic": "2.93%"},
      {"molecule": "CCCCCCCN", "viability change, negative = cytotoxic": "3.31% [at 78.8 µM]"},
      {"molecule": "CCCCC1=NC2(CCCC2)C(=O)N1Cc1ccc(-c2ccccc2-c2nn[nH]n2)cc1", "viability change, negative = cytotoxic": "-0.177%"},
      {"molecule": "Nc1ncn([C@H]2C[C@H](O)[C@@H](CO)O2)c(=O)n1", "viability change, negative = cytotoxic": "-4.03%"}
    ]}
  ]
}
